# In the supplement of paper PMC8728848:
# About 410 targets per protein were measured; listed, in parts, are those with the strongest signals and a random draw of the rest.
# B1: DC-SIGN (Canis lupus), XP_853402 (protein)
# chain: AGLCRPCPWKWELFQESCYFFSQTQNTWKESISACQNLRAQLVIINSTEEQKFLKSWNTRNNQRTWIGLSDHHNEGSWKWVDNTPLQLSFWKEGEPNNHGDEDCVELYSDGWNDNRCSTENFWICKKPSSPCPGPGLNDIFEAQKIEWHE
# Assays:
# Assay in all cases: glycan array binding signal (z-score within array); higher = stronger binding
# Conditions in all cases: glycan notation: IUPAC condensed, linker removed
# [1] = biological target: Fuc(a1-2)Gal(b1-3)[Fuc(a1-4)]GlcNAc(b1-2)Man(a1-3)[Fuc(a1-2)Gal(b1-3)[Fuc(a1-4)]GlcNAc(b1-2)Man(a1-6)]Man(b1-4)GlcNAc(b1-4)GlcNAc
# Procedure, shortened: (§1)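 Columns mapping to the same glycan were averaged after glycan names were converted to IUPAC-condensed notation. The data come from 3228 arrays in the Consortium for Functional Glycomics database, limited to those with an available protein sequence. Binding is reported as a within-array Z-score averaged across arrays of one protein sequence and across linkers.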
# [2] = biological target: Fuc(a1-2)[GalNAc(a1-3)]Gal(b1-4)GlcNAc
# Procedure, shortened: as §1
# Fuc(a1-3)GlcNAc = biological target: Fuc(a1-3)GlcNAc
# Procedure, shortened: as §1
# [3] = biological target: Fuc(a1-3)[Gal(b1-4)]GlcNAc(b1-2)Man(a1-3)[Fuc(a1-3)[Gal(b1-4)]GlcNAc(b1-2)Man(a1-6)]Man(b1-4)GlcNAc(b1-4)GlcNAc
# Procedure, shortened: as §1
# [4] = biological target: Fuc(a1-3)[Gal(b1-4)]GlcNAc(b1-4)Gal(b1-4)[Fuc(a1-3)]GlcNAc
# Procedure, shortened: as §1
# [5] = biological target: Gal(a1-3)[Gal(a1-4)]Gal(b1-4)GlcNAc
# Procedure, shortened: as §1
# Gal(b1-2)Gal = biological target: Gal(b1-2)Gal
# Procedure, shortened: as §1
# [6] = biological target: Gal(b1-3)GlcNAc(b1-3)Gal(b1-4)Glc
# Procedure, shortened: as §1
# [7] = biological target: Gal(b1-3)[Fuc(a1-4)]GlcNAc(b1-2)Man(a1-3)[Gal(b1-3)[Fuc(a1-4)]GlcNAc(b1-2)Man(a1-6)]Man(b1-4)GlcNAc(b1-4)[Fuc(a1-6)]GlcNAc
# Procedure, shortened: as §1
# [8] = biological target: Gal(b1-3)[Neu5Ac(a2-6)]GalNAc
# Procedure, shortened: as §1
# [9] = biological target: Gal(b1-4)GalNAc(b1-3)[Fuc(a1-2)]Gal(b1-4)GlcNAc
# Procedure, shortened: as §1
# Gal3S(b1-3)GlcNAc = biological target: Gal3S(b1-3)GlcNAc
# Procedure, shortened: as §1
# [10] = biological target: GlcNAc(a1-4)Gal(b1-3)GlcNAc
# Procedure, shortened: as §1
# [11] = biological target: GlcNAc(a1-4)Gal(b1-4)GlcNAc(b1-3)Gal(b1-4)GlcNAc(b1-3)Gal(b1-4)GlcNAc
# Procedure, shortened: as §1
# [12] = biological target: GlcNAc(a1-4)Gal(b1-4)GlcNAc(b1-3)Gal(b1-4)[Fuc(a1-3)]GlcNAc(b1-3)Gal(b1-4)[Fuc(a1-3)]GlcNAc
# Procedure, shortened: as §1
# [13] = biological target: GlcNAc(a1-6)Gal(b1-4)GlcNAc
# Procedure, shortened: as §1
# [14] = biological target: GlcNAc(b1-3)[GlcNAc(b1-6)]Gal(b1-4)GlcNAc
# Procedure, shortened: as §1
# [15] = biological target: GlcNAc(b1-4)GlcNAc(b1-4)GlcNAc(b1-4)GlcNAc(b1-4)GlcNAc
# Procedure, shortened: as §1
# [16] = biological target: Man(a1-2)Man(a1-2)Man(a1-3)Man
# Procedure, shortened: as §1
# [17] = biological target: Man(a1-2)Man(a1-3)[Man(a1-2)Man(a1-6)]Man
# Procedure, shortened: as §1
# [18] = biological target: Man(a1-2)Man(a1-3)[Man(a1-2)Man(a1-6)]Man(a1-6)[Man(a1-2)Man(a1-2)Man(a1-3)]Man
# Procedure, shortened: as §1
# [19] = biological target: Man(a1-2)Man(a1-3)[Man(a1-2)Man(a1-6)]Man(a1-6)[Man(a1-2)Man(a1-2)Man(a1-3)]Man(b1-4)GlcNAc(b1-4)GlcNAc
# Procedure, shortened: as §1
# [20] = biological target: Man(a1-3)[Man(a1-6)]Man(a1-6)[Man(a1-2)Man(a1-3)]Man(b1-4)GlcNAc(b1-4)GlcNAc
# Procedure, shortened: as §1
# [21] = biological target: Man(a1-3)[Man(a1-6)]Man(a1-6)[Man(a1-3)]Man(b1-4)GlcNAc(b1-4)GlcNAc
# Procedure, shortened: as §1
# [22] = biological target: Neu5Ac(a2-3)Gal(b1-4)GlcNAc
# Procedure, shortened: as §1
# [23] = biological target: Neu5Ac(a2-3)Gal(b1-4)GlcNAc6S
# Procedure, shortened: as §1
# [24] = biological target: Neu5Ac(a2-3)Gal(b1-4)[Fuc(a1-3)]GlcNAc
# Procedure, shortened: as §1
# [25] = biological target: Neu5Ac(a2-3)Gal(b1-4)[Fuc(a1-3)]GlcNAc(b1-6)[Gal(b1-3)]GalNAc
# Procedure, shortened: as §1
# [26] = biological target: Neu5Ac(a2-3)[GalNAc(b1-4)]Gal(b1-4)GlcNAc
# Procedure, shortened: as §1
# [27] = biological target: Neu5Ac(a2-6)Gal(b1-4)GlcNAc(b1-2)Man(a1-3)[GlcNAc(b1-2)Man(b1-4)GlcNAc(b1-2)Man(a1-6)]Man(b1-4)GlcNAc(b1-4)GlcNAc
# Procedure, shortened: as §1
binder,measurement,setting,value
B1,glycan array binding signal (z-score),[1],0.148
same,glycan array binding signal (z-score),[2],-0.137
same,glycan array binding signal (z-score),Fuc(a1-3)GlcNAc,0.009
same,glycan array binding signal (z-score),[3],-0.157
same,glycan array binding signal (z-score),[4],0.044
same,glycan array binding signal (z-score),[5],-0.15
same,glycan array binding signal (z-score),Gal(b1-2)Gal,-0.033
same,glycan array binding signal (z-score),[6],-0.172
same,glycan array binding signal (z-score),[7],5.73
same,glycan array binding signal (z-score),[8],-0.216
same,glycan array binding signal (z-score),[9],-0.176
same,glycan array binding signal (z-score),Gal3S(b1-3)GlcNAc,-0.026
same,glycan array binding signal (z-score),[10],0.018
same,glycan array binding signal (z-score),[11],-0.272
same,glycan array binding signal (z-score),[12],1.73
same,glycan array binding signal (z-score),[13],-0.105
same,glycan array binding signal (z-score),[14],-0.336
same,glycan array binding signal (z-score),[15],-0.267
same,glycan array binding signal (z-score),[16],7.92
same,glycan array binding signal (z-score),[17],3.37
same,glycan array binding signal (z-score),[18],7.69
same,glycan array binding signal (z-score),[19],4.83
same,glycan array binding signal (z-score),[20],11.8
same,glycan array binding signal (z-score),[21],0.127
same,glycan array binding signal (z-score),[22],-0.217
same,glycan array binding signal (z-score),[23],-0.127
same,glycan array binding signal (z-score),[24],-0.257
same,glycan array binding signal (z-score),[25],-0.407
same,glycan array binding signal (z-score),[26],-0.085
same,glycan array binding signal (z-score),[27],-0.249
